# Most compounds without a hit are left out; they make up all but 12% or so of the library.
# PostGolgi ctrl – yeast control strain growth, post-Golgi counter-screen; efflux-deficient yeast background strain, growth absorbance A615, 16 h; 98,000 tested, 5% active; inhibition, % at 10 µM
# PostGolgi yeast – growth inhibition of a yeast mutant, post-Golgi transport screen; post-Golgi transport phenotypic cell assay; inhibition, % at 10 µM; 98,000 tested, 0.9% active;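 also: yeast cells grown in 1536-well plates; yeast grown about 18 h at 30C before absorbance read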
# Cav3 T inh – blocks human Cav3.2 T-type calcium channel; Cav3.2-expressing cells, Fluo-4 calcium fluorescence FDSS; stronger effect = lower value; B-score at 10 µM; 100,000 tested, 4% active;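 active = single-dose well whose peak fluorescence ratio is a statistical outlier from its plate by either plate-standardised score or position-corrected B-score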
# hDAT+cocaine – changed human dopamine transporter uptake under cocaine IC80 | Q01959 | AID 449768 | B-score at 10 µM | LLC-PK1 hDAT cells, [14C]-dopamine uptake with cocaine IC80; actives deviate in either direction | 110,000 tested, 1.3% active;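 active = Z score or B-score, a plate-position-corrected score, falls beyond the plate's 99.7% confidence bounds, in either direction; inactive = both scores lie inside the 99.7% bounds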;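 also: scored against the spread of the other compound wells on the same plate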
# Target sequence (Q01959 whole entry, looked up): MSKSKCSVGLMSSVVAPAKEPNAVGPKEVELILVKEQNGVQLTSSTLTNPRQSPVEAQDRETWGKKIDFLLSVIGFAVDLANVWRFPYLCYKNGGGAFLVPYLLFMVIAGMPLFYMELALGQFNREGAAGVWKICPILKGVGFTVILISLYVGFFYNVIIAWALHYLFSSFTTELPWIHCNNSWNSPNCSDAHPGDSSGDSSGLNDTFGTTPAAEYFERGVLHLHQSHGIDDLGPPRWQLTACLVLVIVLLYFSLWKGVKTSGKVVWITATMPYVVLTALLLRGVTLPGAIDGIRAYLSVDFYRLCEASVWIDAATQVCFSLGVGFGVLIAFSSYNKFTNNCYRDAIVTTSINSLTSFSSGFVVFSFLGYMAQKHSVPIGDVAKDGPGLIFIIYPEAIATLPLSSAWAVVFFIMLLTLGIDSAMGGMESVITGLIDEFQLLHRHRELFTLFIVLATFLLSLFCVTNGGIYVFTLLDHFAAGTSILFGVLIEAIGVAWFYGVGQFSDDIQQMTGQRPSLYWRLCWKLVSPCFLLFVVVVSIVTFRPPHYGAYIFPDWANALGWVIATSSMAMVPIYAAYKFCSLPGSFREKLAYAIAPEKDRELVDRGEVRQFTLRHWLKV
# PLAP act – human PLAP activation; P05187; 96,000 tested, 1.2% active; purified PLAP enzyme, luminescent substrate read-out; stronger effect = higher value; activation fold at 20 µM; in the data active = activation fold above about 2
# D1 allo mod – allosteric modulators of human D1 dopamine receptor; P21728; HEK293 D1, CRE-luciferase, dopamine EC30 potentiation; actives deviate in either direction; B-score at 10 µM; 58,000 tested, 5.9% active; AID 641;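 active = luminescence count or its row- and column-corrected plate score outside the 99.7% band of the plate's sample wells, on either side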
# An asterisk follows results filed as active; · = not tested or not shown. Rule as the data show it, unless noted: active = inhibition above about 30%; inactive = the rest.
SMILES,PostGolgi ctrl,PostGolgi yeast,Cav3 T inh,hDAT+cocaine,PLAP act,D1 allo mod
Cc1[nH]c(-c2ccco2)nc1C(=O)O,1.7,2.3,-0.931,-0.0266,1,-0.111
COc1ccc(OC)c(C2C(C(=O)c3cc4ccccc4o3)=C(O)C(=O)N2c2cc(C)on2)c1 (stereo not drawn),-5.0,23.6,-3.04,3.76*,1.3,0.0629
Cc1cccc(C2Nc3ccccc3C(=O)N2c2ccccc2)n1 (stereo not drawn),7.5,30.5*,-0.53,-0.141,1.1,0.0457
CCOC(=O)c1c(NC(=O)CSc2nnc(CNc3ccc(F)cc3)o2)sc(C)c1C,38.3*,-7.5,-4.62*,-0.383,1.6,-4.53*
Cc1c(OCc2ccccc2)c(=O)ccn1Cc1ccc(Cl)cc1,43.3*,-1.6,-0.118,-0.412,1,·
Cc1ccc(-n2nnnc2C(Cl)(Cl)c2nnnn2-c2ccc(C)cc2)cc1,100.3*,108.5*,0.665,0.38,0.9,·
COc1ccccc1N(C(=O)CNS(=O)(=O)c1ccccc1)C(C(=O)NCc1ccco1)C(C)C (stereo not drawn),8.4,2.3,-0.023,0.573,1.6,-0.536
CCCc1cc(C(=O)Nc2ccccc2C(=O)OC)no1,19.3,2.7,0.395,-0.539,0.8,0.603
Cc1nn(-c2nc3ccccc3s2)c(C)c1Oc1ccccc1O,-2.2,1.7,0.106,0.763,·,-0.484
C=CCn1c(SCc2c(C)noc2C)nc2sc(C)c(C)c2c1=O,34.9*,-4.3,-3.32,0.768,1.1,·
CCOC(=O)c1[nH]c2ccc(OCC)cc2c1NC(=O)CN1CCN(c2ccccc2)CC1,3.3,2.6,·,0.0404,1,-0.452
CCOc1cc(/C=C\[N+](=O)[O-])ccc1OCC(=O)Nc1ccccc1C,6.9,39.3*,1.19,-1.23,1.1,·
O=C(c1sc2ccccc2c1Cl)N1CCN(c2ccc(F)cc2)CC1,45.0*,6.6,-3.85,-0.389,1,·
Cc1cc(C)c(Cn2cnc(-c3ccc([N+](=O)[O-])cc3)c2)c(C)c1,32.5*,-6.6,-0.146,0.285,0.9,·
CCOC(=O)N1CCN(C(=O)CSCC(=O)Nc2nc(-c3ccccc3)cs2)CC1,·,·,-2.66,-0.257,·,-1.08
Cn1c(NC(=O)Cc2ccc(F)cc2)cc(=O)n(C)c1=O,-7.7,-0.3,-0.628,1.54,1,2.44
C#CCn1c(S(=O)(=O)Cc2ccc(F)cc2)nc(-c2ccccc2)c1-c1ccccc1,24.8,-8.8,-3.8*,0.789,1,·
O=C(c1ccc(C#CC2(O)CCCCC2)cc1)N1CCN(Cc2ccccc2)CC1,30.4*,9.5,-6.14*,1.72,1.3,·
COc1cccc(NC(=O)Cn2c(=O)n(CC3CCCO3)c(=O)c3ccccc32)c1 (stereo not drawn),1.2,3.5,1.66,0.733,1.8,·
CCc1nnc(NC(=O)CSc2nnc(COc3ccccc3)n2Cc2ccccc2)s1,1.7,7.9,2.37,0.755,1.2,0.214
N#Cc1cc(S(=O)(=O)c2ccccc2)c(N)[nH]c1=O,-5.3,0.0,-0.067,-0.0293,1.4,·
N#Cc1c(NC(=O)CN2C(=O)c3ccccc3C2=O)oc(-c2ccccc2)c1-c1ccccc1,·,·,-4.04*,0.923,·,·
CC(=O)NC1C(=O)Nc2c1cccc2C(F)(F)F (stereo not drawn),-0.8,1.7,0.63,0.567,1,-0.0318
Cc1cc(C)n2c(SC/C(O)=C(\C#N)c3nc4ccccc4[nH]3)nnc2n1,8.3,-0.2,-0.67,2.17,2*,-0.508
CCCN(CCC)C(=O)CC(c1ccccc1)c1cc(C)ccc1O (stereo not drawn),13.9,-5.9,-5.93*,2.52*,1.1,·
SMILES,PostGolgi ctrl,PostGolgi yeast,Cav3 T inh,hDAT+cocaine,PLAP act,D1 allo mod
Cn1c(CNc2ccccc2)nc2ccccc21,9.6,-0.6,-0.00781,-0.561,1.2,-1.14
CCN(CC)CCCN1C(=O)c2oc3ccccc3c(=O)c2C1c1cc(OC)ccc1OC (stereo not drawn),0.6,-5.6,0.123,-0.915,1.3,-0.674
O=C(NCc1ccccc1)C(c1ccncc1)N(C(=O)c1csnn1)C1CC1 (stereo not drawn),16.7,-5.6,-0.198,·,1,·
Cc1nnc2sc(-c3cc4ccccc4o3)nn12,·,·,·,·,·,1.46
CN1[C@@H]2CC[C@H]1CC(OC(=O)C(CO)c1ccccc1)C2 (stereo partly drawn),·,·,-0.0471,0.714,·,·
COc1ccc(OCc2nn3c(-c4cccc(OC)c4)nnc3s2)cc1,13.6,-13.5,0.00751,-0.991,0.8,-0.496
CCOc1cc(/C=N/NC(N)=O)cc(Br)c1OCC(=O)Nc1ccccc1C,11.4,0.0,-1.38,0.825,1.3,·
COC(=O)CN(c1nc(C)cc(OC)n1)S(=O)(=O)c1ccccc1,4.1,0.3,0.642,0.265,0.8,·

# Bioassay records as filed in PubChem BioAssay.
